Source: PubChem
DT40 TDP1 CPT – DT40-hTDP1 cell growth loss with CPT | 420,000 tested, 12% active | chicken DT40 Tdp1-/-;hTDP1 cells + 20 nM CPT, ATP luminescence, 48 h | Potency, µM (series often up to 46.2 µM), without a hit: at the top dose activity change, negative = growth inhibition, most hits filed as inhibitors; also: potency is read from the fitted curve at half-maximal effect; nearly all actives have a fitted effect of over 55% in size
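Chicken DT40 Tdp1-/- cells complemented with human TDP1, 400 cells/well, exposed to compounds plus 20 nM camptothecin for at least 48 h at 37 C; viability read as ATP content by CellTiter-Glo luminescence.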
HT1080-NT tox – kills 2HG-producing HT-1080-NT fibrosarcoma cells; HT-1080-NT fibrosarcoma viability, CellTiter-Glo ATP luminescence, 48 h; Potency, µM (doses to about 46.1 µM), for the others: at the top dose activity, negative = less viability, usual class: cytotoxic; 360,000 tested, 1.6% active;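 also: NT is the 2HG producing partner of a matched IDH1 knockdown line; potency is read from the fitted curve at half-maximal effect; 0% = DMSO-treated cells and -100% = media-only wells without cells; nearly all actives have a fitted effect of over 55% in size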
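Compounds were tested in concentration-response format on HT-1080-NT cells for 48 hours at 37 degrees C. Cell viability came from CellTiter-Glo luminescence; curves were classified by r2, response magnitude and activity.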
HT1080 IDH1KD tx – toxicity to HT-1080 IDH1 knockdown cells (counter line); HT-1080 IDH1 knockdown viability, ATP luminescence, 48 h; Potency, µM (series often up to 46.1 µM), inactives show at the top dose activity, negative = toxicity, most hits filed as cytotoxic; 360,000 tested, 2% active;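 also: potency is read from the fitted curve at half-maximal effect; 0% = DMSO wells and -100% = cell-free medium wells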
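After a 2 h attachment period, IDH1KD HT-1080 cells took pin-transferred compound for 48 h at 37 °C; ATP-based luminescence after 10 min room-temperature reagent incubation reported viability.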
12-LOX inh – blocks human arachidonate 12S-lipoxygenase; P18054; purified 12hLO, xylenol orange hydroperoxide absorbance; Potency, µM (series often up to 108 µM), without a hit: top-dose activity change, negative = inhibition, hits mostly inhibitors; 580,000 tested, 1.1% active; AID 1671190; also: potency is read from the fitted curve at half-maximal effect
Target sequence (P18054 whole entry, looked up): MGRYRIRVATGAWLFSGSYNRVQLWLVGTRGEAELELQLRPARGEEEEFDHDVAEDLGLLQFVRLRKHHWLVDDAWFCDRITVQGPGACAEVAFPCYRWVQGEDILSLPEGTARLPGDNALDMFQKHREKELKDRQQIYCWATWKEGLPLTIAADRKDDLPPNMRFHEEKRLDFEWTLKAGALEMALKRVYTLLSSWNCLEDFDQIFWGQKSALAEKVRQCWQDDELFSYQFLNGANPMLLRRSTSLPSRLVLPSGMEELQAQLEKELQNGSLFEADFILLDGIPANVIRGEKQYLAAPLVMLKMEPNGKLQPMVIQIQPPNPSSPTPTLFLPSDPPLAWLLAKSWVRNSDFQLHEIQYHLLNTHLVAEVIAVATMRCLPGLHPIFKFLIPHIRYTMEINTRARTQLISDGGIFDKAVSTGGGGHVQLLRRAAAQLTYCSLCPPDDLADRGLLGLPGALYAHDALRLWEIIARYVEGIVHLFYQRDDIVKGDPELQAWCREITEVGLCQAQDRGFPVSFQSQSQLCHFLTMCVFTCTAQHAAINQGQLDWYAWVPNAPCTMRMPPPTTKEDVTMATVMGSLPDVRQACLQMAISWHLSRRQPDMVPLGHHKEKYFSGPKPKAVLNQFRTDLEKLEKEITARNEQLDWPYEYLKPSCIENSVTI
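Hydroperoxide product was detected by ferrous iron/xylenol orange as the 573 to 405 nm absorbance ratio. Arachidonic acid at 40 uM (final) was turned over for 30 min at room temperature by 150 nM human 12hLO, pH 7.0 Hepes buffer, after 15 min compound preincubation.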
DT40 TDP1 no CPT – qHTS for Inhibitors of human tyrosyl-DNA phosphodiesterase 1 (TDP1): qHTS in cells in absence of CPT; DT40 Tdp1-/- hTDP1 cells, no CPT, ATP luminescence, 48 h; Potency, µM (highest dose often 46.2 µM), for the others: at the highest dose activity change, negative = growth inhibition, hits mostly inhibitors; 420,000 tested, 15% active; AID 686978, 2013; also: potency is read from the fitted curve at half-maximal effect; nearly all actives have a fitted effect of over 55% in size
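Growth kinetics read by CellTiter-Glo luminescence after ≥48 hr at 37 °C. Cells: DT40 Tdp1-/- stably carrying human TDP1, 400 per well, compound exposure in the absence of CPT (DMSO vehicle).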
IL1B secr inh – blocks inflammasome-driven IL-1 beta release; THP-1 LPS/ATP IL-1B secretion, AlphaLISA, 16 h; stronger effect = lower value; activity change, % at 57.5 µM; 360,000 tested, 4.7% active; in the data active = activity change below about -50%; inconclusive = mostly about -30% to -49%
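Secreted IL-1B measured by AlphaLISA bead assay after 16 h compound exposure of THP-1 cells; compounds (final up to 57.5 uM) added 1 h before LPS (250 ng/mL) and ATP (1.25 mM) stimulation; lower signal means less secretion.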
* = called active by the depositor; i = inactive; ? = inconclusive; . = no result given; [ ] = dose if it differs, or a comment. Many of the other results were omitted from the sample, so hits are more common in it than they were. Unless noted, calls follow the shape of the dose curve; as a rule, active = well fitted curve in the direction sought with a large enough effect; inconclusive = small, poorly fitted or top-dose-only effect, or another doubt; inactive = no such curve, though single readings can be large; an effect the other way counts as inactive or inconclusive. Unless noted, % is scaled to controls: 0 for no effect and ±100 for the full control effect.

SMILES | DT40 TDP1 CPT | HT1080-NT tox | HT1080 IDH1KD tx | 12-LOX inh | DT40 TDP1 no CPT | IL1B secr inh
Cc1ccc(C)c(N2CCN(C(=O)CCc3nc(-c4cccc(Cl)c4)no3)CC2)c1 | ? | 5.4% | 9.8% | -29.2% | -20.2% | -2.8
Nc1ccc(N2CCCCC2)cc1N1CCCCC1 | ? | ? | -17.5%[9.24 µM] | 253.6% | ? | ?
Cc1cc(C(=O)N2CCN(c3ccccc3)CC2)c2c(C)nn(-c3cccc(F)c3)c2n1 | ? | . | . | -28.3% | 16.4µM* | .
O=C(Cn1sc2ccccc2c1=O)Nc1ccc(Br)cc1 | 2.31µM* | ? | ? | ? | 2.31µM* | -98.0*
Cc1ccc(SCC(=O)N/N=C/c2ccco2)cc1 | 5.5% | 13.6% | 22.9% | 0.0% | -24.3% | -5.4
CCOC(=O)C1(C)CCN1C(=O)c1ccccc1 (stereo not drawn) | -17.0% | 30.0% | 2.3% | 10.7% | -12.9% | 0.3
CCCc1noc(-c2cccn3c(CNC(=O)C4CC4)nnc23)n1 | . | . | . | 51.3% | . | .
CS(=O)(=O)N1CCC(OC2CCN(C(=O)NCCc3ccccc3)CC2)CC1 | . | . | . | 9.3% | . | .
Cc1noc(C)c1NC(=O)Nc1ccc2c(c1)CC(=O)N([C@@H](C)CO)C[C@@H](C)[C@@H](CN(C)C(=O)Nc1cccc3ccccc13)O2 | 3.9% | 4.7% | 1.3% | -3.3% | -0.8% | 4.5
CNC(=O)c1noc([C@@H]2CC(F)(F)CN2C(=O)CC2=CCCCC2)n1 | . | . | . | 53.7% | . | .
O=C(c1ccccc1)[C@@H]1O[C@H]1c1ccc(-c2ccccc2)cc1 | 4.22µM* | . | . | 13.2% | 4.22µM* | .
CC(C)N(C)c1ncnc2c1ncn2[C@H]1CN(Cc2cccnc2)C[C@@H](CO)O1 | 5.2% | 14.9% | 20.3% | 2.0% | 8.4% | 2.1
O=C(CCc1nc2ccccc2s1)N1CCCC(c2nc(C3CCOCC3)no2)C1 (stereo not drawn) | . | . | . | -3.8% | . | .
Cc1ccc(NC(=O)Nc2ccnc(-c3cccnc3)n2)cc1 | 8.2µM* | -4.0% | -5.9% | -27.4% | 8.2µM* | 35.6
CCOC(=O)c1c(C)[nH]c(C)c1S(=O)(=O)NCC(=O)Nc1cccc(SC)c1 | ? | . | . | -18.8% | -17.2% | .
Cc1ccc(OCC(=O)NC2CC(C)(C)NC(C)(C)C2)c(C)c1 | -3.8% | -3.8% | -3.2% | -5.7% | 0.0% | -5.4
Cc1nn2c(=O)cc(COC(=O)c3ccc(NC(=O)c4ccc(C(C)(C)C)cc4)cc3)nc2s1 | ? | . | . | -17.6% | 16.4µM* | .
Fc1ccc(CN(Cc2ccccc2)C(c2cccs2)c2nnnn2C2CCCCC2)cc1 (stereo not drawn) | ? | -4.5% | -17.6% | 0.0% | 16.4µM* | -27.8
Cc1ccccc1CN1C(=O)c2ccccc2Sc2ccc(C(=O)NC3CCCC3)cc21 | 16.4µM* | . | . | ? | ? | .
CSCCC(NC(N)=O)C(=O)N(C)CC(=O)Nc1cc(C)ccc1C (stereo not drawn) | -4.5% | -2.3% | -6.8% | -3.2% | 3.2% | 6.0
COc1ccc(/C=C2\Oc3cc(OC(=O)c4ccc(C(C)(C)C)cc4)ccc3C2=O)c(OC)c1OC | . | . | . | 0.4% | . | .
COc1ccc(C(C)(C)C)cc1NC(=O)c1[nH]c(C)c(C(C)=O)c1C | -1.5% | ? | -15.3% | ? | 16.4µM* | -2.4
COC(=O)Cc1c(C)c2ccc(OCC(=O)N3CCCC(C)C3)c(C)c2oc1=O (stereo not drawn) | 25.9µM* | -23.7% | -5.7% | -5.9% | ? | -4.4
O=C(COc1ccc2c(-c3ccccc3)cc(=O)oc2c1)NCCCn1ccnc1 | 18.4µM* | -5.4% | 1.2% | 17.3% | ? | -15.4
COc1ccc(NC(=O)c2c(NC(=O)CNCc3ccco3)sc3c2CCC3)cc1 | -16.6% | 1.9% | 3.7% | 70.1% | -18.7% | -0.1
SMILES | DT40 TDP1 CPT | HT1080-NT tox | HT1080 IDH1KD tx | 12-LOX inh | DT40 TDP1 no CPT | IL1B secr inh
CC1(C)CN(C(=O)c2coc(COc3ccc4c(c3)OCO4)n2)CCO1 | . | . | . | 16.4% | . | .
CSc1ncccc1C(=O)NC1CC(C)(C)Cc2c1cnn2-c1ccccc1C (stereo not drawn) | 23.1µM* | 0.1% | 15.6% | 0.5% | ? | -1.7
CCOC(=O)c1cccc(NC(=O)c2c(OCC)cc(=O)n3c2CCCC3)c1 | . | . | . | 14.3% | . | .
COc1ccc2[nH]c3c(=O)n(CCCCC(=O)NCCN4CCCC4)c(=S)[nH]c3c2c1 | 6.6% | 2.4% | 2.3% | 14.1µM* | 2.3% | -19.1
CCn1nccc1NC(=O)c1csc([C@H]2C[C@H](O)[C@@H](CO)O2)n1 | 10.6% | 15.2% | 12.8% | -11.1% | 10.7% | 14.1
CCc1nnc(NC(=O)C2(c3ccccc3F)CCCC2)s1 | . | . | . | -1.2% | . | .
CC(=O)Nc1cccc(-c2ccnc3c2CC(C(=O)Nc2cccc(N(C)C)c2)O3)c1 (stereo not drawn) | 13µM* | ? | ? | -18.8% | 10.3µM* | -0.3
C[C@H](NC(=O)CCC1CCC(=O)N1)c1ccccc1 (stereo partly drawn) | . | . | . | -1.2% | . | .
CCCCN(C)Cc1c(O)ccc2c(-c3ccccc3)cc(=O)oc12 | ? | -14.1% | -21.0% | -9.3% | 14.6µM* | ?
COc1ccccc1N1CCN(c2nc3ccccc3nc2C(C#N)C(=O)OC(C)C)CC1 (stereo not drawn) | ? | -2.5% | -2.2% | ? | 20.6µM* | -5.4
COc1ccc(CNC(=O)c2cccn2-c2nnc(N3CCCCC3)s2)c(OC)c1 | ? | . | . | -8.4% | 23.1µM* | .
CCc1ccc(C2CC(=O)N(c3cccc(F)c3)C3=C2C(=O)OC3)cc1 (stereo not drawn) | -10.2% | -0.5% | -1.6% | -7.7% | 23.1% | -4.9
CCn1c(SCC(=O)NC2CCCCC2)nnc1-c1cc2cccc(OC)c2o1 | ? | -9.9% | 2.1% | 0.0% | 23.1µM* | -25.7
CC(=O)c1ccc(N2CCCCC2)c(F)c1 | 1.4% | 13.3% | 25.2% | 0.5% | -21.5% | -21.5
Oc1ccccc1C1=Nc2ccccc2N=C(c2cccs2)C1 | -11.0% | -22.2% | ? | 14.7% | -7.9% | -6.8
COc1ccc(NC(=O)Cn2c(SCc3ccc(F)cc3)nc3cccnc32)cc1OC | 3.66µM* | . | . | -19.5% | 2.31µM* | .
N#C[C@H](c1ccccc1)C1CCN(S(=O)(=O)CCCCl)CC1 | . | . | . | 1.6% | . | .
O=C(NC(Nc1cc(C(F)(F)F)ccc1Cl)C(=O)c1ccccc1)c1ccccc1 (stereo not drawn) | ? | -27.2% | -22.3% | 1.4% | 20.6µM* | -4.5
Cc1sc2ccccc2[n+]1CCCC[n+]1c(C)sc2ccccc21 | 4.47µM* | . | . | . | 2.51µM* | .
O=C1NC(=O)c2c1c(-c1ccccc1)cc1[nH]c3ccc(O)cc3c21 | . | . | . | -4.6% | . | .
Cc1ccc(C(=O)CSc2nnc(CNc3ccc(C)cc3C)n2Cc2ccco2)cc1 | 20.6µM* | ? | ? | 0.0% | ? | -2.7
COc1cccc(NC(=O)CC(C)(C(=O)O)c2ccccc2)c1 (stereo not drawn) | . | . | . | -76.2% | . | .
CCN(CC)CCNC(C(=O)OCCC(C)C)c1ccccc1 (stereo not drawn) | 9.44µM* | . | . | . | 5.31µM* | .
